The test is described as follows: acridine orange displacement from DNA – biochemical, fluorescence polarization, cherry-pick, artefact control for RAD54 inhibitor project, dose response (AID 651673).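 Also: polarization loss reports compound binding to salmon sperm DNA.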 On the technique in general: Polarisation of emitted light reports the rotation of a fluorescent probe.

The list shows a part of the results. Calls of active or inactive are those of the source.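 The calls were made as follows: active = signal drop giving an AC50 within twice the top valid tested concentration of each sample (actives reach about 35 µM in these data); inactive = activity opposite to expected, plus the rest.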

For the compound `CN1CCN(c2cc(N3CCNCC3)ccc2[N+](=O)[O-])CC1`, the result was inactive.

The record behind these values is PubChem BioAssay AID651673 (Broad Institute, 2012).
